Experiment [1] can be described thus: High-throughput drug toxicity screening in the BPDCN cell line Gen2.2 (AID 1224824; call rule not given here;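 also: cells exposed to compounds for 48 h before reading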). As to conditions: Gen2.2 BPDCN cells; at 45.8 µM (top of the series) unless noted. The essentials:
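CellTiter-Glo luminescence after 48 h compound exposure of Gen2.2 cells; percent activity set with DMSO as 100% and bortezomib (9.2 uM final) as 0%. Cells seeded at 500 per well, RPMI + 10% FBS, 37 °C.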

Experiment [2] in a line: High-throughput drug toxicity screening in the BPDCN cell line Cal-1 (AID 1224825; call rule not given here). The conditions noted are these: Cal-1 BPDCN cell viability, qHTS; at 45.8 µM (top of the series) unless noted. The essentials: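 Exponentially growing Cal-1 cells, 500 per well in phenol red-free RPMI with 10% FBS, were exposed to compounds for 48 h at 37 °C, 5% CO2. Viability was read by CellTiter-Glo luminescence and normalised to DMSO (100%) and 9.2 uM bortezomib (0%).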

Experiment [3] in a line: qHTS assay for measurement of the activity of small molecule inhibitors on Zika virus induced Caspase-3 activity in human iPSC derived neural progenitor cells (hNPCs) (AID 1224857). Also: % of control where 0% means no effect; nearly all actives have a fitted effect of over 65% in size. The essentials: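 Human iPSC-derived neural progenitor cells pretreated 1 hr with compounds, then infected with Zika virus (2 FFU/cell) for 6 hours at 37 C. Caspase-3/7 measured by Caspase-Glo luminescence; % inhibition calculated from induction scaled to uninfected (0%) and infected (100%) wells.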

A short description of experiment [4]: qHTS assay for measurement of the activity of small molecule inhibitors on Zika virus induced Caspase-3 activity in human astrocytoma cells (AID 1224859).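 Also: plate controls were ZIKV-infected untreated cells for no effect and uninfected cells for full effect.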 In short, it runs like this: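 SNB-19 astrocytoma cells, 250/well, pretreated 1 h with compounds, then Zika virus at 2 FFU/cell for 6 h at 37 C; Caspase-Glo 3/7 luminescence after 30 min; percent inhibition normalised to uninfected and infected controls.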

Experiment [5] is described as follows: qHTS Screen of the MIPE 4.0 Collection Against Ewings Sarcoma (RDES) (AID 1259252). Also: nearly all actives have a fitted effect of over 35% in size. Also: potency is read from the fitted curve at half-maximal effect. In short, it runs like this: (§1)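 Here, cells in 5% FBS RPMI were exposed for two days (48 h) to compound dilutions added four hours after plating. ATP-based CellTiter-Glo luminescence measured viability, normalized to vehicle and no-cell blanks.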
Experiment [6] is described as follows: qHTS Screen of the MIPE 4.0 Collection Against Ewings Sarcoma (TC71) (AID 1259253). Also: nearly all actives have a fitted effect of over 40% in size. Also: potency is read from the fitted curve at half-maximal effect. The essentials: as §1
The nature of experiment [7]: qHTS Screen of the MIPE 4.0 Collection Against Ewings Sarcoma (EW8) (AID 1259255). Also: nearly all actives have a fitted effect of over 35% in size. Also: potency is read from the fitted curve at half-maximal effect.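 As to viability: 100% = DMSO-treated cells and 0% = medium-only wells without cells.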 In short, it runs like this: as §1
The nature of experiment [8]: qHTS Screen of the MIPE 4.0 Collection Against Ewings Sarcoma (TC32) (AID 1259256). Also: nearly all actives have a fitted effect of over 45% in size. Also: potency is read from the fitted curve at half-maximal effect. In short, it runs like this: as §1
Experiment [9] can be described thus: P-glycoprotein substrates identified in KB-8-5-11 adenocarcinoma cell line, qHTS therapeutic library screen (AID 1346987). Also: nearly all actives have a fitted effect of over 65% in size. Also: potency is read from the fitted curve at half-maximal effect. In short, it runs like this:
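Steps: plate 500 KB-8-5-11 cells/well in DMEM + 10% FCS (colchicine removed); pin compounds in dose-response; incubate 72 h, 37 degree C, 5% CO2; add CellTiter-Glo, 5 min; read luminescence.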

Records with an inconclusive call do not appear. Calls of active or inactive are those of the source. Unless noted, calls follow the shape of the dose curve; as a rule, active = well fitted curve in the direction sought with a large enough effect; inconclusive = small, poorly fitted or top-dose-only effect, or another doubt; inactive = no such curve, though single readings can be large; an effect the other way counts as inactive or inconclusive.

Regarding `C=C[C@@H]1CN2CCC1C[C@H]2[C@H](O)c1ccnc2ccc(OC)cc12` (stereo partly drawn), the cell viability, % of control (lower = more cytotoxic) in experiment [1] was 111%. Moreover, in [2], the viability (% of control) was determined as 70%. Further, the Potency entry in experiment [3], in experiment [4], in [5], in [6], in experiment [7] and in experiment [8] was “inactive” throughout. For the same molecule, the Potency result in experiment [9] is “inactive”.

Regarding `O=c1c(O)c(-c2ccc(O)c(O)c2)oc2cc(O)ccc12`, the cell viability, % of control (lower = more cytotoxic) in experiment [1] stood at 9.57%. Further, the viability (% of control) in [2] came out at 2.16%. Further, the Potency entry in [3] and in [4] was “inactive” throughout. Moreover, the Potency in experiment [5] is 14.8 µM (active); in experiment [6], 18.7 µM (active); in experiment [7] it was 16.6 µM (active); in experiment [8], 20.9 µM (active); in experiment [9] it was 13.2 µM (active).

As for `C=C1C(=O)O[C@H]2[C@@H]1CCC(C)=CCC[C@@]1(C)O[C@@H]21`, the cell viability, % of control (lower = more cytotoxic) in experiment [1] is 2.53%. Moreover, the viability (% of control) in experiment [2] worked out at 2.31%. For the same molecule, the Potency entry in [3] and in experiment [4] was “inactive” throughout. The Potency was 20.9 µM (active) in experiment [5]; 10.5 µM (active) in experiment [6]; 9.35 µM (active) in [7]; 9.35 µM (active) in experiment [8]; 23.5 µM (active) in [9].

On to `CCCCOc1ccc(C(=O)Nc2ccc(F)cc2F)cc1`, for which the cell viability, % of control (lower = more cytotoxic) in experiment [1] came to 152%. Moreover, in [2], the viability (% of control) came to 105%. For the same molecule, the Potency entry in [3], in [4], in [5], in experiment [6], in experiment [7] and in experiment [8] was “inactive” throughout. Moreover, the Potency entry in experiment [9] is “inactive”.

For `CCCCCCCCc1ccc(CCC(N)(CO)CO)cc1`, in experiment [1], the cell viability, % of control (lower = more cytotoxic) was 4.54%. In addition, the viability (% of control) in experiment [2] stood at 3.28%. In addition, the Potency entry in experiment [3] and in [4] was “inactive” each time. In addition, the Potency in experiment [5] is 23.5 µM (active); in [6] it was 20.9 µM (active); in experiment [7], 20.9 µM (active); in [8] it was 18.7 µM (active); in experiment [9], 23.5 µM (active).

Regarding `CC[C@@]1([C@@H]2O[C@@H]([C@H]3O[C@@](O)(CO)[C@H](C)C[C@H]3C)C[C@H]2C)CC[C@H]([C@]2(C)CC[C@]3(C[C@H](O)[C@@H](C)[C@@H]([C@@H](C)[C@@H](OC)[C@H](C)C(=O)O)O3)O2)O1`, the cell viability, % of control (lower = more cytotoxic) in experiment [1] came out at 27.8% [at 23.2 µM]. Moreover, the viability (% of control) in [2] came out at 65.7% [at 23.2 µM]. Besides, the Potency entry in experiment [3] and in [4] was “inactive” in each case. Besides, the Potency is 0.257 µM (active) in experiment [5]; 0.257 µM (active) in experiment [6]; 0.162 µM (active) in [7]; 0.162 µM (active) in experiment [8]; 0.911 µM (active) in experiment [9].

Turning to `O=C(NCc1ccccc1)[C@H](Cc1ccccc1)NC(=O)[C@@H]1O[C@@H]1C(=O)NCCc1ccc(O)cc1`, in experiment [1], the cell viability, % of control (lower = more cytotoxic) amounted to 49%. The viability (% of control) in experiment [2] stood at 54.1%. Moreover, the Potency entry in experiment [3], in experiment [4] and in experiment [9] was “inactive” in each case. In addition, the Potency is 1.05 µM (active) in experiment [5], 1.05 µM (active) in experiment [6], 1.05 µM (active) in experiment [7] and 1.18 µM (active) in [8].

Regarding `C[C@H](CCC(=O)O)[C@H]1CC[C@H]2[C@@H]3[C@H](O)C[C@@H]4C[C@H](O)CC[C@]4(C)[C@@H]3CC[C@]12C`, the cell viability, % of control (lower = more cytotoxic) in experiment [1] was 114%. Also, the viability (% of control) in [2] was 97.2%. Besides, the Potency result in experiment [3], in experiment [4], in [5], in experiment [6], in experiment [7] and in [8] was “inactive” each time. The Potency entry in experiment [9] was “inactive”.

As to `CC[C@H](CC[C@@H](C)[C@H]1CC[C@H]2[C@@H]3CC=C4C[C@@H](O)CC[C@]4(C)[C@@H]3CC[C@]12C)C(C)C`, the cell viability, % of control (lower = more cytotoxic) in experiment [1] is 114%. Moreover, in experiment [2], the viability (% of control) came out at 107%. Moreover, the Potency entry in [3], in experiment [4], in experiment [5], in [6], in [7] and in experiment [8] was “inactive” in each case. The Potency entry in [9] was “inactive”.

Turning to `NC(=O)c1ncn([C@@H]2O[C@H](CO)[C@@H](O)[C@@H]2O)c1N`, the cell viability, % of control (lower = more cytotoxic) in experiment [1] amounted to 191%. Besides, the viability (% of control) in experiment [2] stood at 112%. Further, the Potency entry in [3], in experiment [4], in experiment [5], in experiment [6], in experiment [7] and in experiment [8] was “inactive” throughout. Also, the Potency result in [9] is “inactive”.

`CC[C@H]1OC(=O)[C@H](C)[C@@H](O[C@H]2C[C@@](C)(OC)[C@@H](O)[C@H](C)O2)[C@H](C)[C@@H](O[C@@H]2O[C@@H](C)C[C@H](N(C)C)[C@@H]2O)[C@](C)(O)C[C@@H](C)C(=O)[C@H](C)[C@@H](O)[C@]1(C)O`: the cell viability, % of control (lower = more cytotoxic) in [1] came to 73.8%. In addition, the viability (% of control) in [2] is 97%. Also, the Potency result in experiment [3], in experiment [4], in experiment [5], in experiment [6], in experiment [7] and in experiment [8] was “inactive” each time. The Potency result in experiment [9] was “inactive”.

For `COC(=O)[C@H](CCCN=C(N)N)NS(=O)(=O)c1ccc(C)cc1`, the cell viability, % of control (lower = more cytotoxic) in experiment [1] was determined as 94.4%. In addition, the viability (% of control) in experiment [2] was found to be 104%. Moreover, the Potency entry in experiment [3], in [4], in experiment [5], in [6], in experiment [7] and in experiment [8] was “inactive” in each case. The Potency entry in experiment [9] was “inactive”.

As to `COC1=C2C[C@@H](C)C[C@H](OC)[C@@H](O)[C@@H](C)C=C(C)[C@H](OC(N)=O)[C@@H](OC)C=CC=C(C)C(=O)NC(=CC1=O)C2=O`, the cell viability, % of control (lower = more cytotoxic) in experiment [1] turned out to be 3.44%. For the same molecule, in experiment [2], the viability (% of control) worked out at 4.06%. The Potency result in experiment [3] and in experiment [4] was “inactive” in each case. Further, the Potency was 0.59 µM (active) in experiment [5]; 0.59 µM (active) in experiment [6]; 0.372 µM (active) in experiment [7]; 0.296 µM (active) in experiment [8]; 13.2 µM (active) in [9].

Turning to `CN(C)CC[C@H](c1ccc(Cl)cc1)c1ccccn1`, the cell viability, % of control (lower = more cytotoxic) in experiment [1] stood at 120%. For the same molecule, the viability (% of control) in experiment [2] was determined as 98.4%. Besides, the Potency entry in experiment [3], in experiment [4], in experiment [5], in [6], in experiment [7] and in experiment [8] was “inactive” each time. The Potency entry in experiment [9] was “inactive”.

For the molecule `C#Cc1cccc(Nc2ncnc3cc(OCCOC)c(OCCO)cc23)c1`, the cell viability, % of control (lower = more cytotoxic) in experiment [1] is 38.2%. Moreover, in experiment [2], the viability (% of control) was 12.5%. For the same molecule, the Potency result in [3] and in experiment [4] was “inactive” in each case. Also, the Potency in experiment [5] is 0.935 µM (active); in experiment [6], 18.7 µM (active); in experiment [7], 9.35 µM (active); in [8], 8.33 µM (active); in experiment [9], 23.5 µM (active).

Take `C#C[C@]1(O)CC[C@@H]2[C@@H]3CCc4cc(O)ccc4[C@H]3CC[C@@]21C`: the cell viability, % of control (lower = more cytotoxic) in [1] was found to be 67.3%. For the same molecule, in experiment [2], the viability (% of control) came out at 11.2%. Also, the Potency result in experiment [3] and in experiment [4] was “inactive” each time. The Potency in experiment [5] is 18.7 µM (active); in [6] it was 16.6 µM (active); in experiment [7], 20.9 µM (active); in experiment [8], 20.9 µM (active); in [9], 11.8 µM (active).

For the molecule `CN[C@@H]1C[C@H]2O[C@@](C)([C@H]1OC)n1c3ccccc3c3c4c(c5c6ccccc6n2c5c31)C(=O)N[C@H]4O`, in experiment [1], the cell viability, % of control (lower = more cytotoxic) was 13%. Also, the viability (% of control) in [2] is 4.51%. Moreover, the Potency entry in experiment [3] and in experiment [4] was “inactive” throughout. The Potency in experiment [5] is 0.935 µM (active); in [6], 0.209 µM (active); in [7] it was 0.418 µM (active); in experiment [8], 0.187 µM (active); in [9], 1.87 µM (active).

(Values after PubChem BioAssay (NCATS).)
